# High-throughput results deposited in PubChem BioAssay by National Center for Advancing Translational Sciences (NCATS).
# In the library only some 0.79% were active in any assay of this set; here they are far more common.
# AMA1-RON2 inh: inhibitors of Plasmodium falciparum AMA1-RON2 interaction; AlphaScreen AMA1-biotinylated RON2 peptide binding; Potency, µM (series often up to 58.2 µM), inactives show top-dose activity change, negative = inhibition, actives largely listed as inhibitors; hit rate 0.2% among 360,000; AID 720542;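 also: 0% = vehicle wells and -100% = peptide control; nearly all actives have a fitted effect of over 45% in size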
#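 AMA1 (3D7) with his tag at 25 nM final met compounds first, then biotinylated RON2 peptide at 25 nM; detection used donor plus acceptor beads, 10 µg/mL apiece, read by AlphaScreen after 30 min at room temperature.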
# AmpC inh detg: AmpC beta-lactamase inhibition with detergent present; P00811; AmpC hydrolysis of nitrocefin, absorbance 480 nm, 0.01% Triton; Potency, µM (highest dose often 114 µM), for inactives: top-dose activity change, negative = inhibition, usual class: inhibitors; hit rate 0.041% among 370,000;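 also: 0% = no-compound wells and -100% = no-enzyme wells; nearly all actives have a fitted effect of over 25% in size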
# Target sequence (P00811 whole entry, looked up): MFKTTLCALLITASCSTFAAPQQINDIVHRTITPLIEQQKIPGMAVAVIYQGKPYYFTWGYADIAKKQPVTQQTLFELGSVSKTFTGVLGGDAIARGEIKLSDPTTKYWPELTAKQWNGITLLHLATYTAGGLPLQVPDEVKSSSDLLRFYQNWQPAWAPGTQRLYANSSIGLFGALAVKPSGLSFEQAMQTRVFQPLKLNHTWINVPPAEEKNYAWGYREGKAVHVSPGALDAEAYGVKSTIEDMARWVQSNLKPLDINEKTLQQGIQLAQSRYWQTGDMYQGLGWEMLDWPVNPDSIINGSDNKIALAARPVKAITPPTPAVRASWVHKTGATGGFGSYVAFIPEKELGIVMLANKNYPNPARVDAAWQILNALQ
#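 AmpC (5.3 nM in the dispensed reagent) in 20 mM phosphate pH 7.0 with 0.01% (detergent screen) or 0.0001% Triton X-100 was preincubated with compounds for 15 min at room temperature. Nitrocefin was then added from an 800 uM solution, and hydrolysis was followed at 480 nm.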
# RE007 growth inh: less growth of the S. pombe RE007 Vpr strain. S. pombe RE007 Vpr strain, BacTiter-Glo ATP luminescence, 24 h. Potency, µM (doses to about 92.2 µM), for inactives: top-dose activity change, negative = less growth, hits mostly inhibitors. hit rate 0.21% among 360,000; active = well fitted falling curve with a large enough effect; inconclusive = small, poorly fitted or top-dose-only effect; inactive = no such curve, though single readings can be large or run the other way; also: nearly all actives have a fitted effect of over 50% in size
#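 Fission yeast RE007 carrying one integrated HIV-1 vpr copy, seeded at OD 0.01 in PMG+AL medium with 23 nL pinned compound. Grown 24 h at 30 degrees; viability read by BacTiter-Glo luminescence after 5 min.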
# AmpC inh no detg: inhibitors of E. coli AmpC beta-lactamase without detergent | Potency, µM (doses to about 57.1 µM), for inactives: top-dose activity change, negative = inhibition, most hits filed as inhibitors | P00811 | AID 485341 | hit rate 0.52% among 330,000 | AmpC nitrocefin hydrolysis, absorbance 480 nm, 0.0001% Triton;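 also: plate controls were no compound for no effect and no enzyme for full effect; nearly all actives have a fitted effect of over 20% in size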
#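 AmpC (5.3 nM in the dispensed reagent) in 20 mM phosphate pH 7.0 with 0.01% (detergent screen) or 0.0001% Triton X-100 was preincubated with compounds for 15 min at room temperature. Nitrocefin was then added from an 800 uM solution, and hydrolysis was followed at 480 nm.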
# Starred values were filed as active, the others as inactive; ? = inconclusive; . = no result shown; [ ] = another dose, or the depositor's remark. Unless noted, calls follow the shape of the dose curve; as a rule, active = well fitted curve in the direction sought with a large enough effect; inconclusive = small, poorly fitted or top-dose-only effect, or another doubt; inactive = no such curve, though single readings can be large; an effect the other way counts as inactive or inconclusive. Unless noted, % is scaled to controls: 0 for no effect and ±100 for the full control effect; potency is read from the fitted curve at half-maximal effect.
SMILES,AMA1-RON2 inh,AmpC inh detg,RE007 growth inh,AmpC inh no detg
Cc1cccc(CSc2nc3ccncc3n2CC(=O)Nc2ccc(C)c(C)c2)c1,.,-13%,.,3.2µM*
CC(=O)c1cc(-c2ccccc2)n(CC(=O)Nc2cccc(C)c2C)c1C,16%,-8%,15%,-25%
O=C(CSc1n[nH]c(=O)[nH]c1=O)Nc1ccc2c(c1)C(=O)c1ccccc1C2=O,-6%,?,6%,-42%
COc1ccccc1NC(=O)c1sc2ncn(Cc3cccc(C)c3)c(=O)c2c1C,3%,-1%,3%,?
C[N+](C)(C)CC#CCN1CCCC1=O,7%,.,-14%[18.4 µM],.
COc1ccc(CNC(=O)CCCN2C(=O)CSc3c2c(C)nn3-c2ccccc2)c(OC)c1,.,-2%,.,.
NS(=O)(=O)c1ccc(NC(=O)/C=C/c2cn(-c3ccccc3)nc2-c2cccc(Cl)c2)cc1,-20%,-9%,12%,2.5µM*
O=C(O)c1ccc(Nc2nc3ccccc3n3cnnc23)cc1,.,7%,.,.
Cc1c(Cl)ccc2sc(N3CCN(C(=O)CCS(=O)(=O)c4ccc(F)cc4)CC3)nc12,.,2%,.,.
c1ccc(CNc2ccc3c(c2)ncn3C2CCCCC2)nc1,?,?,13%,7.1µM*
CCCn1c2ccccc2c2cnn(CC(=O)N3CCN(c4ccccc4)CC3)c(=O)c21,.,-7%,.,.
CCc1cc(C(=O)NNC(=S)NC2CCCCC2)cs1,127%,3%,3%,?
CCn1c(C)c(C2=CCN(S(=O)(=O)c3ccccc3)CC2)c2ccccc21,-30%,0%,3%,18µM*
Cc1cc(C)nc(SCCN(C)C)n1,3%,-3%,-7%,-5%
CCN(CC)S(=O)(=O)c1cc(NC(=O)COC(=O)c2ccc(NC(=O)CC#N)cc2)ccc1C,12%,4%,5%,7.9µM*
Cc1ccc(-c2nn(-c3ccccc3)cc2/C=N/n2c(-c3ccncc3)n[nH]c2=S)cc1,78%,0%,-1%,-24%
CCOC(=O)c1[nH]c(C)c(CCC(=O)NCc2ccc(CC)cc2)c1C,.,-6%,.,.
CS(=O)(=O)N(CC(N)=O)c1ccc(F)c(Cl)c1,21%,2%,8%,0.32µM*
O=C(N/N=C/c1ccco1)c1cc(C2CC2)nc2ccccc12,.,1%,.,28µM*
Cc1ccc(C)c2[nH]c(=O)c(CCNC(=O)C(C)(C)C)cc12,-4%,-4%,8%,40µM*
CCn1c(=O)c2sccc2n2c(CCC(=O)NCc3ccc(Cl)cc3)nnc12,.,12%,.,.
O=C(Nc1nc2ccc(F)cc2s1)c1ccccn1,6%,3%,14µM*,-13%
Cc1ccc(N2CCOCC2)c2c1C(=O)c1ccccc1C2=O,14µM*,3%,4%,120%
CCOC(=O)CN1CC23C=CC(O2)C(C(=O)Nc2ccc4c(c2)OCO4)C3C1=O (configuration not stated),6%,?,-2%,-29%
CCc1ccc(N2C(=O)CC(N3CCC(C(=O)OC)CC3)C2=O)cc1 (configuration not stated),-3%,-12%,10µM*,-27%
SMILES,AMA1-RON2 inh,AmpC inh detg,RE007 growth inh,AmpC inh no detg
COc1ccccc1NC(=O)CN1CCN(CC(=O)Nc2ccc(F)cc2F)CC1,7%,3%,4%,-13%
O=C(/C=C/c1ccc(Br)cc1)c1ccc(NC2=NCCCS2)cc1,-28%,1%,-17%,14µM*
O=c1ccc2nc3ccccc3sc-2c1,14µM*,.,?,.
Cc1sc2nc(C(C)C)nc(SCC(=O)NC3CC3)c2c1C,5%,14µM*,8%,-13%
Cc1ccc(C(=O)CC2(O)C(=O)N(CCc3ccccc3)c3ccc(Cl)cc32)cc1 (configuration not stated),.,2%,.,.
CC(C)CN1C(=O)CC(Sc2ccccc2C(=O)O)C1=O (configuration not stated),-6%,-12%,0%,-6%
COc1ccc(C(CCN2CCCC(C)C2)c2c(OC)cc(OC)c3c(-c4ccccc4)cc(=O)oc23)cc1 (configuration not stated),-21%,6%,23%,187%
Cc1ccc(S(=O)(=O)NC(CC(=O)N2CCOCC2)c2ccco2)cc1 (configuration not stated),-1%,5%,23%,0.14µM*
